Here are results for 23 compounds from PubChem BioAssay (NCATS).

Assay in all cases: qHTS profiling for inhibitors of Plasmodium falciparum proliferation (AID 504749); further: nearly all actives have a fitted effect of over 60% in size
Common to all, as to conditions: P. falciparum in erythrocytes, SYBR Green DNA, 72 h; series mostly up to 28.7 µM

For one assay, the system named is DFO2036. In a few lines: (§1)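 SYBR Green fluorescence (ex 485 nm, em 535 nm) reports parasite DNA after 72 h compound exposure of infected red cells at 0.3% parasitemia, 2.5% hematocrit; signal normalized to 0.29 uM artemisinin and vehicle wells.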
The subject of a further assay is DIV30. In a few lines:
as §1

Another assay deals with ECU. In a few lines:
as §1

For the next assay, the system named is FAB9. In outline: as §1
The next assay deals with HB3. In outline:
as §1

The test system of the next assay is Dd2. In outline: as §1
The next assay concerns ICS. In outline:
as §1

The next assay deals with DIV17. In a few lines:
as §1

The next assay deals with GB4. In a few lines: as §1
The test system of the next assay is DIV14. In outline: as §1

Inconclusive results are not listed. Activity calls are given as the source filed them. The call rests on the fitted dose curve; in most records, active means well fitted inhibition curve with a large enough effect; inconclusive means small, poorly fitted or top-dose-only effect; inactive means flat fitted curve, though single readings scatter.
Potency means the concentration at half of the fitted maximal effect.

Consider `CC(=O)c1ccc2c(c1)N(CCCN1CCC(CCO)CC1)c1ccccc1S2`, for which the Potency result with DFO2036, in the assay on DIV30, in the assay on ECU, with FAB9 and with HB3 was “inactive” throughout.
Turning to `CCOC(=O)c1cccc(N)c1`, the Potency entry with DFO2036, in the assay with Dd2, in the assay with ECU, in the assay with FAB9, with HB3 and in the assay with ICS was “inactive” in each case. Besides, in the assay on DIV30, the Potency was 12 µM (active).
Take `CN1CCC[C@@H]1c1cccnc1`: the Potency entry in the assay with DFO2036, in the assay with DIV17, in the assay with DIV30, in the assay with Dd2, in the assay with ECU and in the assay with FAB9 was “inactive” in each case. Further, the Potency entry in the assay with GB4, in the assay on HB3 and in the assay with ICS was “inactive” each time.
With `CCCOC(C(=O)OC1CCN(C)CC1)(c1ccccc1)c1ccccc1`, the Potency result in the assay on DFO2036 and in the assay on FAB9 was “inactive” each time. Also, the Potency with DIV14 is 7.57 µM (active); with DIV17, 7.57 µM (active); with Dd2, 12.6 µM (active); in the assay with ECU, 10 µM (active); in the assay with ICS, 7.94 µM (active).
As for `COc1cc2c(cc1OC)C(=O)C(CC1CCN(Cc3ccccc3)CC1)C2` (stereo unspecified), the Potency entry in the assay on DFO2036, in the assay with DIV30, with ECU, in the assay on FAB9 and with HB3 was “inactive” each time. In addition, the Potency with DIV14 was 10.7 µM (active); in the assay on Dd2 it was 8.91 µM (active).
`Cc1cc(O)c(C(C)C)cc1Cl`: the Potency result in the assay with DFO2036, in the assay with DIV14, in the assay with DIV30, in the assay with Dd2, in the assay with ECU and in the assay with FAB9 was “inactive” in each case. Further, the Potency in the assay on ICS was 10 µM (active).
Consider `CCN(CC)CCOC(=O)C(c1ccccc1)C1CCCCC1` (stereo unspecified), for which the Potency result in the assay on DFO2036, with DIV30, with FAB9 and with HB3 was “inactive” each time. In addition, the results for the Potency with DIV14 and in the assay on Dd2 were 5.36 µM (active) and 11.2 µM (active), respectively.
As for `CC1=C(C(=O)OC(C)C)C(c2cccc([N+](=O)[O-])c2)C(C(=O)OC2CN(C(c3ccccc3)c3ccccc3)C2)=C(N)N1` (stereo unspecified), the Potency in the assay with DFO2036 was 7.08 µM (active); in the assay with DIV14 it was 7.57 µM (active); with DIV17, 9.53 µM (active); in the assay with Dd2, 11.2 µM (active); with ECU, 7.08 µM (active); in the assay with GB4, 6.01 µM (active). Also, the Potency in the assay with HB3 was 11.2 µM (active); in the assay on ICS it was 4.47 µM (active).
In the case of `Cc1ccc(C(=O)C(C)CN2CCCCC2)cc1` (stereo unspecified), the Potency result in the assay on DFO2036, with DIV14, with Dd2 and in the assay on FAB9 was “inactive” in each case. Further, the Potency with GB4 was 13.5 µM (active); in the assay on ICS, 3.98 µM (active).
Turning to `C[C@@H]1C[C@H]2[C@@H]3CCC4=CC(=O)C=C[C@]4(C)[C@@]3(F)[C@@H](O)C[C@]2(C)[C@H]1C(=O)CO`, the Potency entry in the assay with DFO2036, in the assay on Dd2, in the assay on ECU and in the assay on FAB9 was “inactive” in each case. Further, in the assay on DIV14, the Potency was 13.5 µM (active).
Take `CC(O)(P(=O)(O)O)P(=O)(O)O`: the Potency entry with DFO2036, in the assay with DIV30, with Dd2, in the assay on ECU, with FAB9 and in the assay on HB3 was “inactive” throughout. For the same compound, the Potency entry in the assay on ICS is “inactive”.
On to `CN1C2CCC1CC(OC(=O)c1c[nH]c3ccccc13)C2` (stereo unspecified), for which the Potency entry with DFO2036, in the assay with DIV17, in the assay with DIV30, in the assay on Dd2, in the assay on ECU and with FAB9 was “inactive” in each case. For the same compound, the Potency entry with GB4, with HB3 and in the assay on ICS was “inactive” in each case.
As to `COc1ccc(C2C(=O)c3ccccc3C2=O)cc1`, the Potency entry in the assay on DFO2036, in the assay with DIV17, with DIV30, with Dd2, in the assay with ECU and with FAB9 was “inactive” each time. In addition, the Potency entry in the assay on GB4, in the assay on HB3 and in the assay with ICS was “inactive” in each case.
Turning to `CC(=O)OCC(=O)[C@@]1(OC(C)=O)[C@@H](C)C[C@H]2[C@@H]3C[C@H](F)C4=CC(=O)C=C[C@]4(C)[C@@]3(F)[C@@H](O)C[C@@]21C`, the Potency result with DFO2036, in the assay on DIV30, with Dd2, in the assay on ECU, with FAB9 and in the assay on HB3 was “inactive” in each case. Also, in the assay on ICS, the Potency was 11.2 µM (active).
In the case of `CCCCCCCCCCCCCCNCCO`, the Potency is 17.8 µM (active) in the assay on DFO2036, 10 µM (active) in the assay on Dd2, 10 µM (active) in the assay with HB3 and 6.31 µM (active) in the assay on ICS. Moreover, the Potency result in the assay on DIV30 and in the assay with FAB9 was “inactive” in each case.
For `C[C@@H]1C(=O)NC2=Nc3cccc(Cl)c3CN21`, the Potency result with DFO2036, in the assay with DIV17, in the assay with DIV30, with Dd2, with ECU and with FAB9 was “inactive” in each case. Further, the Potency entry in the assay on HB3 is “inactive”.
Turning to `CCN1CCC[C@H]1CNC(=O)c1c(OC)ccc(Br)c1OC`, the Potency entry in the assay on DFO2036, in the assay with DIV30, in the assay on ECU, with FAB9, with HB3 and with ICS was “inactive” in each case. Also, in the assay on Dd2, the Potency was 12.6 µM (active).
With `O=C1OC(c2ccc(O)cc2)(c2ccc(O)cc2)c2ccccc21`, the Potency entry in the assay with DFO2036, in the assay with DIV14, in the assay on DIV17, in the assay with Dd2, in the assay with FAB9 and in the assay on GB4 was “inactive” each time. In addition, the Potency entry in the assay on HB3 and with ICS was “inactive” in each case.
Regarding `COC1=CC(=O)C[C@@H](C)[C@]12Oc1c(Cl)c(OC)cc(OC)c1C2=O`, the Potency entry in the assay with DFO2036, in the assay on DIV17, in the assay on DIV30, in the assay on Dd2, in the assay on ECU and in the assay on FAB9 was “inactive” throughout. Besides, the Potency entry in the assay on GB4, in the assay with HB3 and with ICS was “inactive” throughout.
On to `CCCCc1nc(Cl)c(CO)n1Cc1ccc(-c2ccccc2-c2nn[nH]n2)cc1`, for which the results for the Potency with DIV14 and in the assay with ICS were 8.49 µM (active) and 7.94 µM (active), respectively. In addition, the Potency result in the assay with FAB9 was “inactive”.
`CC(Cc1cccc(C(F)(F)F)c1)NCCOC(=O)c1ccccc1` (stereo unspecified): the Potency entry with DFO2036, in the assay with DIV30, in the assay on ECU, with FAB9, with HB3 and with ICS was “inactive” each time.
In the case of `CC(C)N=C(N)/N=C(\N)Nc1ccc(Cl)cc1`, the Potency entry in the assay on DIV14 was “inactive”. In addition, the Potency in the assay on Dd2 was 3.55 µM (active).
On to `C[C@@H](CN(C)C)CN1c2ccccc2Sc2ccccc21`, for which the Potency entry in the assay on DFO2036, with ECU, in the assay with FAB9 and with HB3 was “inactive” in each case.
